# Data reported in PubChem BioAssay AID2284362 (EPA ToxCast).
# Results filed as inconclusive are left out. Active and inactive are the calls of the source. How the source made its calls: active means hit-call score of the fitted dose curve at least 0.9, where 1 is the maximum; inconclusive means response in the unintended direction; inactive means score below 0.9.
# Experiment: CCTE_Mundy_HCI_iCellGABA_NOG_NeuriteCount: CCTE's Neurite Outgrowth Assay in iCellGABA cells for Neurite Count, Mundy Lab
# Experimental: CCTE_Mundy_HCI_iCellGABA_NOG is a multiplexed, cell-based-readout assay that uses iCell GABANeurons from FUJIFILM Cellular Dynamics, Inc. (FCDI), human GABAergic enriched neurons derived from induced pluripotent stem (iPS) cells, with measurements taken at 50.33 hours after chemical dosing in a microplate: 96-well plate.CCTE_Mundy_HCI_iCellGABA_NOG_NeuriteCount is one of four components of the CCTE_Mundy_HCI_iCellGABA_NOG assay. It measures neurite outgrowth related to number of neurites using High Content Imaging of fluorescently labelled markers.Data from the assay component CCTE_Mundy_HCI_iCellGABA_NOG_NeuriteCount was analyzed at the endpoint CCTE_Mundy_HCI_iCellGABA_NOG_NeuriteCount in the positive analysis fitting direction relative to DMSO as the negative control and baseline of activity. Using a type of morphology reporter, loss-of-signal activity can be used to understand developmental effects.
# Exposure starts 2 hours post-plating by adding 10 ul of the working solution to 90 ul of media in the wells for a 1/10 dilution. Forty-eight hours after chemical treatment cells are fixed by direct addition of 100 ul of warm (37C) Dulbecco's phosphate buffered saline (DPBS) fixative solution containing 8% paraformaldehyde, 8% sucrose, and 0.1% of 3 mg/ml Hoechst 33342 into each well. Primary antibodies are prepared by dilution in Immunocytochemical Staining Buffer (ISB), 10X Dulbecco's PBS, 0.1% Saponin, 5% Bovine Serum Albumin, 0.5% NaN3 (Sodium Azide) and betaIII-tubulin (rabbit anti-betaIII-tubulin, 1:800) followed by Alexa Fluor-488 secondary (1:500) to label neuronal cell bodies and neurites. A Cellomics ArrayScan VTi HCS Reader is used for automated image acquisition and analysis of neurite outgrowth.
Compound,AC50,outcome
CCN(CC)c1nc(C)cc(OP(=S)(OC)OC)n1,89.1 µM (active),–
CCOP(=S)(OCC)OC(Cl)C(Cl)(Cl)Cl (centres undefined),29.7 µM (active),–
COP(=S)(OC)SCN1C(=O)c2ccccc2C1=O,74.2 µM (active),–
CNC(=O)CSP(=O)(OC)OC,–,inactive
COP(=O)(OC)OC=C(Cl)Cl,–,inactive
CCOP(=S)(OCC)SCSC(C)(C)C,81.4 µM (active),–
CCOP(=O)(OCC)Oc1nc(Cl)c(Cl)cc1Cl,–,inactive
COP(=O)(OC)O/C(C)=C/C(=O)N(C)C,–,inactive
CCOP(=S)(OCC)Oc1nc(Cl)c(Cl)cc1Cl,30.1 µM (active),–
COP(=O)(OC)C(O)C(Cl)(Cl)Cl (centres undefined),–,inactive
COP(N)(=O)SC (centres undefined),–,inactive
COP(=O)(NC(C)=O)SC (centres undefined),–,inactive
CCOC(=O)CC(SP(=O)(OC)OC)C(=O)OCC (centres undefined),–,inactive
CCOP(=S)(OCC)Oc1cc(C)nc(C(C)C)n1,76.5 µM (active),–
CCOP(=S)(OCC)Oc1ccc2c(C)c(Cl)c(=O)oc2c1,71.2 µM (active),–
CCOP(=O)(SC(C)CC)N1CCSC1=O (centres undefined),–,inactive
CCCSP(=O)(OCC)Oc1ccc(Br)cc1Cl (centres undefined),–,inactive
CCOP(=S)(OCC)SCSCC,–,inactive
CCOC(=O)CC(SP(=S)(OC)OC)C(=O)OCC (centres undefined),74.1 µM (active),–
CNC(=O)CSP(=S)(OC)OC,–,inactive
COP(=O)(OC)OC(Br)C(Cl)(Cl)Br (centres undefined),16.1 µM (active),–
CCCCSP(=O)(SCCCC)SCCCC,65.2 µM (active),–
COP(=O)(OC)O/C(=C\Cl)c1cc(Cl)c(Cl)cc1Cl,66.5 µM (active),–
CCOP(=S)(Oc1cnc(C(C)(C)C)nc1)OC(C)C (centres undefined),–,inactive
